The values that follow come from PubChem BioAssay (EPA / NIEHS).

Test [1] can be described thus: CCTE_Shafer_MEA_dev_bursting_electrodes_number: CCTE's Neural Network Formation Assay for Number of Bursting Electrodes, Shafer Lab (AID 2284043). The procedure, abridged: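 Primary rat cortical neurons were cultured on PEI-coated 48-well MEA plates (16 electrodes/well) and exposed from plating through day 12, with compound renewed at feeds on DIV 5 and 9. Electrodes bursting ≥1 per 2 min were counted on DIV 5, 7, 9, 12; trapezoidal AUC taken.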

Test [2] is described as follows: CCTE_Shafer_MEA_acute_AB: CCTE's Alamar Blue Assay for Cytotoxicity in the Neural Acute Assay, Shafer Lab (AID 2284069).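 Also: active compounds lower the viability signal compared with DMSO wells.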 The procedure, abridged: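 Resazurin reduction (CellTiter Blue, 1:6 in fresh medium) read at ex 544/em 590 nm marks viability loss relative to DMSO. Cells: primary rat cortical neuron networks on microelectrode arrays, treated after baseline recording at 13 or 15 days in vitro.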
(In general: Alamar Blue is a resazurin reagent that responds to reducing activity.)

The nature of test [3]: CCTE_Mundy_HCI_hNP1_CellTiter: CCTE's Cell Titer-Glo 2 Assay in human neuroprogenitor cells for Viability, Mundy Lab (AID 2284241). In outline: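 Measures ATP content in human neural progenitors derived from WA09 embryonic cells. Read-out at 26.5 hours after dosing, with DMSO serving as the negative control and baseline.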
A general note: In ATP-based viability assays light output follows the ATP content of the culture.

Test [4] is described as follows: IUF_NPC5_oligodendrocyte_differentiation_120hr: Leibniz Research Institute for Environmental Medicine (IUF) 120-hour Oligodendrocyte Differentiation Assay (NPC5) (AID 2284304).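 Also: primary human fetal neural progenitor spheres plated to migrate and differentiate; share of O4-positive cells among Hoechst nuclei found by CNN image analysis.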 The procedure, abridged:
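Human primary NPC neurospheres migrating and differentiating on laminin for 120 h under continuous compound exposure (serial dilution, solvent control). Endpoint: percent O4+ oligodendrocytes among Hoechst nuclei, detected by CNN image analysis, with DMSO as negative control.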

A short description of test [5]: CCTE_Mundy_HCI_iCellGluta_NOG_NeuriteLength: CCTE's Neurite Outgrowth Assay in iCellGluta cells for Neurite Length, Mundy Lab (AID 2284318). In outline:
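Automated high-content imaging of betaIII-tubulin (Alexa Fluor-488) and Hoechst-stained cells gave neurite length, normalized to the DMSO baseline.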

The target of test [6] is Retinoic acid receptor alpha (Homo sapiens) (UniProt P10276). As to the kind of experiment: NVS_NR_hRARa_Agonist: NovaScreen (NVS) Nuclear Receptor Binding Assay for human Retinoic Acid Alpha Receptor Agonism (RAR) (AID 2283361). The procedure, abridged:
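Cell-free TR-FRET binding read-out with extracted human RARα protein, read 2 h after compound addition. Gain of signal scored against DMSO baseline. Primary screen at a single 25 uM in duplicate; actives then retested in concentration series.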

The nature of test [7]: CEETOX_H295R_11DCORT: CeeTox H295R High-throughput Steroidogenesis Assay for 11-Deoxycortisol (11DCORT) (AID 2283432; active = hit-call score of the fitted dose curve at least 0.9, where 1 is the maximum; inactive = score below 0.9). As to conditions: actives raise or lower the signal. In outline:
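Human adrenal H295R cells were prestimulated with 10 uM forskolin for 48 h, then exposed to test chemical (0.1% DMSO final) for 48 h. Medium 11-deoxycortisol was quantified by MTBE extraction and HPLC-MS/MS; bidirectional fitting relative to DMSO.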

A short description of test [8]: CEETOX_H295R_CORTIC: CeeTox H295R High-throughput Steroidogenesis Assay for Corticosterone (CORTIC) (AID 2283437; active = hit-call score of the fitted dose curve at least 0.9, where 1 is the maximum; inactive = score below 0.9;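 also: corticosterone secreted into medium quantified by mass spectrometry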). Conditions: actives raise or lower the signal. The procedure, abridged: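 H295R cells were prestimulated 48 h with 10 uM forskolin, then exposed 48 h to test chemical in 0.1% DMSO. Medium corticosterone was MTBE-extracted and quantified by HPLC-MS/MS; bidirectional fit versus DMSO baseline.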

A short description of test [9]: CEETOX_H295R_CORTISOL: CeeTox H295R High-throughput Steroidogenesis Assay for Cortisol (AID 2283438; active = hit-call score of the fitted dose curve at least 0.9, where 1 is the maximum; inactive = score below 0.9;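 also: cortisol secreted into medium quantified by LC-MS/MS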). Conditions: actives raise or lower the signal. In outline:
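Forskolin-primed H295R cells (10 uM, 48 h) treated 48 h with test chemical in 0.1% DMSO. Cortisol in medium quantified by MTBE extraction and HPLC-MS/MS; bidirectional fit vs DMSO, MTT viability in same wells.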

The nature of test [10]: CEETOX_H295R_DOC: CeeTox H295R High-throughput Steroidogenesis Assay for DOC (AID 2283439; active = hit-call score of the fitted dose curve at least 0.9, where 1 is the maximum; inactive = score below 0.9). Conditions: actives raise or lower the signal. In outline:
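H295R cells prestimulated 48 h with 10 uM forskolin, then exposed 48 h to test chemical (0.1% DMSO final). Medium 11-deoxycorticosterone measured by HPLC-MS/MS after MTBE extraction; bidirectional fit vs DMSO, viability checked by MTT in same wells.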

For test [11], the target named is mouse Peroxisome Proliferator-activated Receptor gamma (PPARg), Pparg (gene 19016) (UniProt P37238). Nature of the test: ATG_mPPARg_XSP2: Attagene TRANS-FACTORIAL Multi-Species (XSP2) HepG2 Assay for mouse Peroxisome Proliferator-activated Receptor gamma (PPARg) (AID 2283830).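 Also: hits are gains in reporter mRNA above DMSO so AC50 marks activation.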 The procedure, abridged:
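HepG2 cells transiently transfected with GAL4-UAS reporter units for chimeric NR-Gal4 proteins including mouse PPARg, exposed 24 h; medium contained 3 nM 6-alpha-fluorotestosterone and 1.5 nM norgestrel. Reporter mRNA quantified by RT-PCR, HpaI digestion and capillary electrophoresis, vs DMSO.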

Test [12] addresses zebrafish Thyroid Hormone Receptor alpha (TRa), thraa (gene 30670) (UniProt Q98867). As to the kind of experiment: ATG_zfTRa_XSP2: Attagene TRANS-FACTORIAL Multi-Species (XSP1) HepG2 Assay for zebrafish Thyroid Hormone Receptor alpha (TRa) (AID 2283832).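 Also: actives raise zebrafish TRa-Gal4 reporter transcript above DMSO baseline.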 The procedure, abridged: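 HepG2 transiently transfected with GAL4-UAS reporter units and chimeric zebrafish TRa-Gal4; reporter mRNA quantified after 24 h dosing by RT-PCR, HpaI digestion and capillary electrophoresis fluorescence. Gain of signal vs DMSO; XSP2 medium contains 3 nM 6-alpha-fluorotestosterone, 1.5 nM norgestrel.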

Test [13] concerns the target human Neurokinin, NK2 Receptor, TACR2 (gene 6865) (UniProt P21452). As to the kind of experiment: NVS_GPCR_hNK2: NovaScreen (NVS) G Protein-Coupled Receptor Assay for human Neurokinin, NK2 Receptor (AID 2283278).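 Also: actives reduce bound radioligand signal relative to DMSO baseline.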 The procedure, abridged: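 Cell-free radioligand binding using receptor protein extracted from CHO cells; readings taken 4 hours after chemical dosing by filter-based scintillation counting. Primary screen ran single concentration (25 uM) in duplicate; actives followed up in concentration series, loss-of-signal versus DMSO baseline.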

The target in test [14] is human Opioid Receptor Mu (Opiate Mu), OPRM1 (gene 4988) (UniProt P35372). As to the kind of experiment: NVS_GPCR_hOpiate_mu: NovaScreen (NVS) G Protein-Coupled Receptor Assay for human Opioid Receptor Mu (Opiate Mu) (AID 2283290).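 Also: hits lower bound tracer signal versus DMSO meaning displacement of the ligand.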 The procedure, abridged:
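Primary screen in duplicate at 25 uM, with actives followed in concentration series. CHO-derived receptor membranes, cell-free; bound radioligand read by scintillation counting after filtration at 2.5 h, decrease scored against DMSO.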

For test [15], the target named is human Beta-secretase (BACE), BACE1 (gene 23621) (UniProt P56817). Nature of the test: NVS_ENZ_hBACE: NovaScreen (NVS) Enzymatic Assay for human Beta-secretase (BACE) (AID 2283140).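 Also: hits are inhibitors that reduce fluorescent substrate signal versus DMSO.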 The procedure, abridged: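 Cell-free assay of recombinant Sf9-expressed human BACE with fluorescent substrate, read by fluorescence intensity after 1 h. Primary screen in duplicate at 25 uM; actives then run in concentration series; loss of signal relative to DMSO.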
Chain of human Beta-secretase (BACE), BACE1 (gene 23621) (P56817 whole entry, looked up): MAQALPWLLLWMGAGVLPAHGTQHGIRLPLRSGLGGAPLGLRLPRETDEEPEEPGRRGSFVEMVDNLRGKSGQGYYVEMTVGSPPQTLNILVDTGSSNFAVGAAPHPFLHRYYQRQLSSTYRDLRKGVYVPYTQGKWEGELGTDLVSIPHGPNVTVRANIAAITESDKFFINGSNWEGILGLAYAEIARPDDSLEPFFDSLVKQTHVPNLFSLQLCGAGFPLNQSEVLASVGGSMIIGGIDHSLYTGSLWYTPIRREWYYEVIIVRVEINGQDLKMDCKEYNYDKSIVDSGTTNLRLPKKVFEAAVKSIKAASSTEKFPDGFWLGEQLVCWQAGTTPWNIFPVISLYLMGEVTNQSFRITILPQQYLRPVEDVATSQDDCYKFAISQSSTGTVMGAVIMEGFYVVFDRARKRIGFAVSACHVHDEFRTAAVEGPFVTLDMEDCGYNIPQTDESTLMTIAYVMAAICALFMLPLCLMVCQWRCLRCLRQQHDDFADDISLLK

Test [16] can be described thus: CEETOX_H295R_11DCORT_noMTC: CeeTox H295R High-throughput Steroidogenesis Assay for 11-Deoxycortisol (11DCORT), maximum tolerated concentration (MTC) filtered results only (AID 2283911; active = hit-call score of the fitted dose curve at least 0.9, where 1 is the maximum; inactive = score below 0.9). Conditions: actives raise or lower the signal. In outline:
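Readout is 11-deoxycortisol in culture medium by reverse-phase HPLC with MS/MS, after 48 h chemical treatment of forskolin-primed H295R cells. Values are relative to DMSO and unfiltered for cytotoxicity.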

Test [17] can be described thus: CEETOX_H295R_OHPREG_noMTC: CeeTox H295R High-throughput Steroidogenesis Assay for OH-Pregnenolone (OHPREG), maximum tolerated concentration (MTC) filtered results only (AID 2283912; active = hit-call score of the fitted dose curve at least 0.9, where 1 is the maximum; inactive = score below 0.9). Conditions: actives raise or lower the signal. The procedure, abridged:
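H295R human adrenal cells, forskolin-prestimulated (10 uM, 48 h), then exposed to test chemical in 0.1% DMSO for 48 h. 17alpha-hydroxypregnenolone in medium measured by HPLC-MS/MS after MTBE extraction; bidirectional fit versus DMSO, concentrations not MTC-filtered.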

A short description of test [18]: CEETOX_H295R_OHPROG_noMTC: CeeTox H295R High-throughput Steroidogenesis Assay for OH-Progesterone (OHPROG), maximum tolerated concentration (MTC) filtered results only (AID 2283914; active = hit-call score of the fitted dose curve at least 0.9, where 1 is the maximum; inactive = score below 0.9). Conditions: actives raise or lower the signal. In outline:
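H295R human adrenal cells prestimulated 48 h with 10 uM forskolin, then exposed 48 h to test chemical (0.1% DMSO final). Medium 17alpha-hydroxyprogesterone extracted with MTBE, quantified by HPLC-MS/MS; bidirectional fit versus DMSO, concentrations not MTC-filtered.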

Test [19] in a line: CEETOX_H295R_CORTISOL_noMTC: CeeTox H295R High-throughput Steroidogenesis Assay for Cortisol, maximum tolerated concentration (MTC) filtered results only (AID 2283916; active = hit-call score of the fitted dose curve at least 0.9, where 1 is the maximum; inactive = score below 0.9). As to conditions: actives raise or lower the signal. In outline: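 H295R adrenal cells were pre-stimulated 48 h with 10 uM forskolin, then exposed 48 h to test chemical in 0.1% DMSO. Medium cortisol was measured by MTBE extraction and HPLC-MS/MS; bidirectional fit versus DMSO, concentrations not MTC-filtered.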

The nature of test [20]: CEETOX_H295R_CORTIC_noMTC: CeeTox H295R High-throughput Steroidogenesis Assay for Corticosterone (CORTIC), maximum tolerated concentration (MTC) filtered results only (AID 2283917; active = hit-call score of the fitted dose curve at least 0.9, where 1 is the maximum; inactive = score below 0.9). As to conditions: actives raise or lower the signal. In outline: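 H295R, 10 uM forskolin prestim 48 h → test chem (0.1% DMSO final) 48 h → media MTBE extraction → HPLC-MS/MS corticosterone. Bidirectional fit vs DMSO baseline; no MTT-based MTC filtering.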

The structures appear in SMILES notation. Results filed as inconclusive are left out. Where a structure was tested more than once in an assay, its records may differ in their call. Calls of active or inactive are those of the source. The calls were made as follows, unless noted: active = hit-call score of the fitted dose curve at least 0.9, where 1 is the maximum; inconclusive = response in the unintended direction; inactive = score below 0.9.

Chain of human Opioid Receptor Mu (Opiate Mu), OPRM1 (gene 4988) (P35372 whole entry, looked up): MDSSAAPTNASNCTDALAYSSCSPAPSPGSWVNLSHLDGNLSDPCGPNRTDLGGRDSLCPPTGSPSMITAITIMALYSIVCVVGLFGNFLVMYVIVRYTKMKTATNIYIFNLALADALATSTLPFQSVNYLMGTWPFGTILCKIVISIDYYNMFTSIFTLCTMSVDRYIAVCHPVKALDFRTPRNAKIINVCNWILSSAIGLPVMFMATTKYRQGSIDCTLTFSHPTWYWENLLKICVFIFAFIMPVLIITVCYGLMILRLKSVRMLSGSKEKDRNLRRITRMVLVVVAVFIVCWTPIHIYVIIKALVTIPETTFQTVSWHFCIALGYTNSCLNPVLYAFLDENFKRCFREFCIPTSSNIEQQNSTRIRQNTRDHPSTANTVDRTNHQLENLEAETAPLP
Chain of zebrafish Thyroid Hormone Receptor alpha (TRa), thraa (gene 30670) (Q98867 whole entry, looked up, the tested form may be a part): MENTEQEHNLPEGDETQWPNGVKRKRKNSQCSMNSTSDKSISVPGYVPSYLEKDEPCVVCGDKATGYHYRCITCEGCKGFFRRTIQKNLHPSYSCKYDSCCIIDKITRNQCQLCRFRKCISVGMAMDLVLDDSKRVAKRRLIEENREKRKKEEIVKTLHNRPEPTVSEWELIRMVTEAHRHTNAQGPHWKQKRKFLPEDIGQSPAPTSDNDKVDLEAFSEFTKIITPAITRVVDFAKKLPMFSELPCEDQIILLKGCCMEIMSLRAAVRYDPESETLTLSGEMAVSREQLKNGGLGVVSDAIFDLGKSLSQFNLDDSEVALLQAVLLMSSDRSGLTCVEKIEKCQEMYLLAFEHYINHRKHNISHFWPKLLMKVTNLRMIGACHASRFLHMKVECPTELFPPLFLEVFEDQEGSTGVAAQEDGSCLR
Chain of mouse Peroxisome Proliferator-activated Receptor gamma (PPARg), Pparg (gene 19016) (P37238 whole entry, looked up, the tested form may be a part): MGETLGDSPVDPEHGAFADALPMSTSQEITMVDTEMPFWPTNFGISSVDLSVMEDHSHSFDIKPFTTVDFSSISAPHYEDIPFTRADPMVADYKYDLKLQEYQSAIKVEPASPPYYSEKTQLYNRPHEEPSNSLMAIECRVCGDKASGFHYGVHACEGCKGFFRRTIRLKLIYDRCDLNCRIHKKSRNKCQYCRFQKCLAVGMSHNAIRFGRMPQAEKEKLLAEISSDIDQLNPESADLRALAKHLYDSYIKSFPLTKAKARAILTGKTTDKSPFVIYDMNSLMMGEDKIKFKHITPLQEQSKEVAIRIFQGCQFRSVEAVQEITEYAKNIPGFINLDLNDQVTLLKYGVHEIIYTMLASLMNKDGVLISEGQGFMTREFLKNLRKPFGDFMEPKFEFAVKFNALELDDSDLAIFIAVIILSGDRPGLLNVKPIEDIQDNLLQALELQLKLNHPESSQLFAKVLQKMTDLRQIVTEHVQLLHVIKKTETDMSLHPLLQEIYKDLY
Chain of Retinoic acid receptor alpha (Homo sapiens) (P10276 whole entry, looked up): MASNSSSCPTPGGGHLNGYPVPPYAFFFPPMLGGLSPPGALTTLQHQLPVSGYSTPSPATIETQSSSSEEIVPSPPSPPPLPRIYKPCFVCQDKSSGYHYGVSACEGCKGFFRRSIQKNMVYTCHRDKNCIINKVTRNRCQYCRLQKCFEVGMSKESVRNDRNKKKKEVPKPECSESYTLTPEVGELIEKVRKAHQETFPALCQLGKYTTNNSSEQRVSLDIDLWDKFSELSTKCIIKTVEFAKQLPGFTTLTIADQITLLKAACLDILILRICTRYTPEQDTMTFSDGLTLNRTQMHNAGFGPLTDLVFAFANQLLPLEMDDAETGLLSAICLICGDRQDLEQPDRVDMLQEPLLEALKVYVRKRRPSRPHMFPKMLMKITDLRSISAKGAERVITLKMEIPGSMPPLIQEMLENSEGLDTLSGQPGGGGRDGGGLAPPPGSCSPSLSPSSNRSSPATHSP
Chain of human Neurokinin, NK2 Receptor, TACR2 (gene 6865) (P21452 whole entry, looked up): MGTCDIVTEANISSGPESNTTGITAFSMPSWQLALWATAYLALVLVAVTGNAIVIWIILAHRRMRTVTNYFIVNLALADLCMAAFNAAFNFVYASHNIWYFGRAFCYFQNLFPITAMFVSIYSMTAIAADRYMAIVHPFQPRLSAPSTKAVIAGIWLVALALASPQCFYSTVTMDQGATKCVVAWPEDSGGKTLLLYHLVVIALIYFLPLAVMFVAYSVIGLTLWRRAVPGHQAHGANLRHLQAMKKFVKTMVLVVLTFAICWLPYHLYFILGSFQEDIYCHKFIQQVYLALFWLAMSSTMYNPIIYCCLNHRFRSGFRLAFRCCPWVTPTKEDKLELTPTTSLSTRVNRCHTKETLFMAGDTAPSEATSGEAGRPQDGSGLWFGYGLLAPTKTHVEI

Consider `CN(C)CCC(c1ccc(Cl)cc1)c1ccccn1` (stereo not given), for which the outcome in test [1], in test [2], in test [3], in [4] and in [5] was inactive.
Take `NC(N)=Nc1nc(CSCCC(N)=NS(N)(=O)=O)cs1`: the compound was classed as inactive in [1], in test [2], in test [3], in test [4] and in [5].
As usually defined, the AC50 is the concentration giving half of the maximal activity seen. In the case of `Cc1cc2nc3c(=O)[nH]c(=O)nc-3n(C[C@H](O)[C@H](O)[C@H](O)CO)c2cc1C`, in [6], the concentration at half-maximal activity (AC50) is 6.52 µM (active).
Take `Cc1cc(O)cc(C)c1Cl`: the call in test [6], in test [7], in [8], in [9], in [10] and in test [11] was inactive. The compound was classed as inactive in test [12]. The AC50 in test [11] is 72.9 µM (active); in [12] it was 100 µM (active).
For the compound `c1ccc(CNc2ncnc3nc[nH]c23)cc1`, the outcome in test [7], in test [8], in test [9] and in [10] was inactive.
For `CCCCCCCCCCCCCCCCCC[N+](C)(C)C`, the AC50 in test [13] was 4.53 µM (active); in [14], 3.4 µM (active).
As for `CC(C)CC(=O)CC(C)CC(C)C` (stereo not given), the compound was called inactive in test [15].
Turning to `Sc1nc2ccccc2s1`, the outcome in test [16], in test [17], in [18], in test [19] and in test [20] was inactive.
Regarding `O=C(O)c1ccccc1C(=O)O`, the compound was called inactive in test [16], in test [17], in test [18], in test [19] and in [20].
Regarding `CCCCCCCCCC/C=C/C1CC(=O)OC1=O` (stereo not given), the concentration at half-maximal activity (AC50) in [15] was 45.4 µM (active).
For the compound `CC[N+](CC)(CC(=O)Nc1c(C)cccc1C)Cc1ccccc1`, the AC50 in test [13] was 16.6 µM (active). In test [14], the outcome was inactive.
